Screening results from PubChem.
Sampled rows, rich in hits. Any-hit rate of the full collection: about 2.2%.
aSyn yeast inh = qHTS of alpha-syn Inhibitors. AID 652106, 2013. Yeast expressing alpha-synuclein, growth rescue, BacTiter-Glo, 24 h. Potency, µM (doses to about 46.1 µM), without a hit: at the top dose growth rescue (activation), usual class: activators. hit rate 0.14% among 370,000; also: % of control where 0% means no effect; nearly all actives have a fitted effect of over 65% in size
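Readout is rescue of growth in alpha-synuclein-expressing yeast, so inhibitors of toxicity appear as activators. Growth after 24 hr at 30 deg C in galactose medium is quantified by luminescence.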
FUS yeast rescue = qHTS for Suppressors of FUS Proteinopathy: Primary screen using FUS-linked yeast assay | S. cerevisiae FUS-expressing, growth rescue, OD600, 24 h | Potency, µM (highest dose often 76.6 µM), usual class: activators | hit rate 0.24% among 390,000 | AID 1347120, 2019;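 also: plate controls were DMSO vehicle for no effect and reference control for full effect; nearly all actives have a fitted effect of over 55% in size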
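Quantitative HTS measuring growth restoration of FUS-toxic yeast. Galactose-induced cells (OD 0.005) were exposed 24hr at 30C to compounds at several concentrations, then absorbance at 600 nm was recorded.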
TDP43 rescue = qHTS of TDP-43 Inhibitors; TDP-43 expressing yeast growth rescue, BacTiter-Glo, 24 h; Potency, µM (titrated, usually from 46.1 µM), inactives show at the top dose growth rescue (activation), hits mostly activators; hit rate 1.8% among 410,000; AID 652104, 2013; also: % of control where 0% means no effect; nearly all actives have a fitted effect of over 50% in size
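In this qHTS, compounds that restore growth of yeast expressing TDP-43 appear as activators. Cells (OD600=0.02, galactose medium, raffinose-pregrown) are incubated with compound 24 hr at 30 deg C and growth is quantified by BacTiter-Glo.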
Mito fusion act = qHTS Assay for Small Molecule Inhibitors of Mitochondrial Division or Activators of Mitochondrial Fusion; S. cerevisiae fusion-defective mutant growth rescue, CellTiterGlo 48 h; Potency, µM (titrated, usually from 46.1 µM), inactives show top-dose growth rescue (activation), hits mostly activators; hit rate 0.23% among 320,000; AID 485298, 2010; also: % of control where 0% means no effect; nearly all actives have a fitted effect of over 45% in size
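Read-out: ATP-based luminescence (CellTiterGlo, 10 min ambient) reporting growth of fusion-defective ts yeast after 48 hours at 37C on glycerol/ethanol YPEG medium in the presence of compound.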
Abeta rescue = qHTS for compounds that reverse cellular toxicity of Amyloid beta (A-beta) peptide in yeast: Primary Screen | Potency, µM (titrated, usually from 46.1 µM), most hits filed as activators | AID 1347071, 2019 | hit rate 0.063% among 410,000 | yeast expressing A-beta42, growth rescue, OD600, 48 h; response scale: 0% DMSO, 100% iron-clioquinol control; also: nearly all actives have a fitted effect of over 55% in size
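Yeast growth medium received pinned compounds, then yeast cells expressing toxic A-beta were added; plates incubated at 30 C for 48 hr. Growth read as absorbance at 600 nm, normalized to DMSO and equimolar FeCl3 plus clioquinol controls.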
An asterisk follows results filed as active; i = inactive; ? = inconclusive; . = no result shown; [ ] = dose if it differs, or a comment. Calls follow the shape of the dose curve; as a rule, active = well fitted curve in the direction sought with a large enough effect; inconclusive = small, poorly fitted or top-dose-only effect, or another doubt; inactive = no such curve, though single readings can be large; an effect the other way counts as inactive or inconclusive. Potency is read from the fitted curve at half-maximal effect.

SMILES | aSyn yeast inh | FUS yeast rescue | TDP43 rescue | Mito fusion act | Abeta rescue
Cc1ccc(C(=O)Nc2nnc(S(=O)(=O)N3c4ccccc4CC3C)s2)cc1 (configuration not stated) | . | i | 23% | . | i
O=S(=O)(c1cccc2nsnc12)N1CCN(c2ccccc2F)CC1 | 14% | i | 16µM* | 16% | i
CCc1cccc(NC(=O)COC(=O)c2ccccc2OCc2ccccc2Br)c1 | -13% | . | . | . | .
CCc1ccc(S(=O)(=O)Nc2ccc3c(c2)sc(=O)n3C)cc1 | . | i | 18% | . | i
N#Cc1c(N)[nH]c(=S)c(C#N)c1-c1ccccc1 | 2% | i | 24% | 10% | i
O=C(CCC1N=C2c3ccccc3N=C(SCc3cccc(Cl)c3)N2C1=O)NCc1cccs1 (configuration not stated) | . | i | 23% | . | i
c1ccc(-c2ccc(C3=Nn4c(nnc4-c4ccncc4)SC3)cc2)cc1 | . | i | . | . | .
O=C(Cc1ccc(Cl)c(Cl)c1)Nc1ccc(S(=O)(=O)Nc2ccon2)cc1 | . | i | . | . | .
CN(C(=O)c1cnc(N2CCN(c3ncccn3)CC2)c2ccccc12)c1ccc(Cl)cc1 | 11% | i | 10µM* | 3% | ?
CCC1CCc2c(sc(NC(=O)c3ccco3)c2C(N)=O)C1 (configuration not stated) | -9% | i | 13µM* | 24% | i
CC(C)(C)NC(=S)Nc1ccc(Nc2ccccc2)cc1 | -15% | i | 10% | -2% | ?
O=C(NCCc1ccc(F)cc1)C(=O)NCC(c1ccc2c(c1)OCO2)N1CCOCC1 (configuration not stated) | . | i | 12% | . | i
CCOC(=O)C1CCN(S(=O)(=O)c2cc(-c3cc(C)no3)ccc2C)CC1 | . | i | 26% | . | i
COc1ccc(Cl)cc1NC(=O)c1ccc(CN2C(=O)CCn3nc(C)cc32)cc1 | . | i | 23% | . | i
NC(=O)c1oc2ccccc2c1NC(=O)CCc1ccccc1 | 1% | i | 11µM* | 5% | i
O=C(COC(=O)c1ccc([N+](=O)[O-])o1)Nc1ccc(N2CCOCC2)cc1 | -21% | i | ? | . | i
CCOC(=O)c1ccc(NC2(c3ccccc3)C(=O)c3ccccc3C2=O)cc1 | . | i | 11% | . | i
Cc1sc2ncnc(N3CCC(C(=O)Nc4cc(S(C)(=O)=O)ccc4Cl)CC3)c2c1C | 0% | i | 2% | 9% | i
COc1ccc2cc(C(=O)NCc3ccc4c(c3)CCN4C(=O)c3ccc(C)cc3)[nH]c2c1 | . | i | 5% | . | i
Nc1cccnc1Sc1cccc(Cl)c1 | 14% | i | 18µM* | 2% | i
Cc1ccc(NC(=O)c2c(C(=O)Nc3ccccc3)sc3nc(C)cc(=O)n23)c(C)c1 | . | i | 26% | . | i
Cc1ccccc1-c1nc(SCC(=O)NCc2ccc(F)cc2)c2c(=O)n(C)c(=O)n(C)c2n1 | . | i | 19% | . | i
CC(C)(C)NC(=O)CSc1nc2ccc(Nc3nc(N4CCOCC4)nc(N4CCOCC4)n3)cc2s1 | ? | i | 11µM* | ? | i
O=C(Cc1ccc(F)cc1)Nc1nc(-c2ccc(F)cc2)cs1 | ? | i | 14% | 6% | i
COc1ccccc1C1CCN(C(=O)c2cccs2)CC1 | -3% | i | 13µM* | 2% | i
SMILES | aSyn yeast inh | FUS yeast rescue | TDP43 rescue | Mito fusion act | Abeta rescue
O=C(O)CC1(CC(=O)Nc2ccc(Oc3cccc(C(F)(F)F)c3)nc2)CCCC1 | 4% | i | 12% | -3% | i
Cc1ccc(NC(=O)Cc2cccc(OC(F)(F)F)c2)c(S(=O)(=O)N2CCOCC2)c1 | . | i | . | . | .
COc1cc(-c2cc3nc(NCc4cccs4)ccn3n2)cc(OC)c1OC | -22% | i | 35µM* | . | i
O=C(CSc1nnc(-c2ccco2)o1)c1ccccc1Cl | -4% | 22µM* | ? | 5% | i
Cc1cccc(N2CC(c3nc4ccc(C)cc4[nH]3)CC2=O)c1 (configuration not stated) | . | i | 1% | . | i
Cc1ccc(-c2ccccc2)n1-c1ccc(C(=O)O)cc1 | -26% | i | 13µM* | -5% | i
O=C(Nc1cccc([N+](=O)[O-])c1)Nc1ccc2c(c1)CCC2 | 6% | i | 8% | 1% | i
CCCCOCCCNC(=O)C[C@H]1C[C@@]2(C(=O)OC)C(=C[C@H](C3CCCC3)O[C@@H]2C)N(Cc2cccc3ccccc23)C1=O | . | 8.9µM* | . | . | .
COc1cc(/C=N/NC(=S)NC2CC3CCC2C3)ccc1O (configuration not stated) | -9% | i | 22µM* | -2% | 11µM*
CCOc1ccccc1NC(=O)CSc1nnc(-c2ccco2)o1 | 0% | i | 13µM* | -1% | i
CCCCCN1C(C(=O)c2ccccc2)=C(NC(=O)c2ccc(OC)c(OC)c2)c2ccccc2S1(=O)=O | . | i | 24% | . | i
CC(Sc1nnc(NC2CCCCC2)s1)C(=O)Nc1ccc2c(c1)C(=O)c1ccccc1C2=O (configuration not stated) | 2% | ? | 35µM* | ? | i
O=S(=O)(c1ccc(F)cc1)N1CCC(c2nc3ccccc3o2)CC1 | . | i | . | . | .
CCCOc1ccc(C(=O)c2nc3c(n2O)CCCC3)cc1 | . | i | 13µM* | -1% | i
CCC(c1ccc(OC)cc1)c1cn(C)c2ccccc12 (configuration not stated) | . | i | . | . | .
C[C@H]1C(=O)[C@]23C[C@H]1CC[C@H]2[C@]1(C)[C@@H](O)CC[C@@](C)(C(=O)O)[C@H]1C[C@@H]3O | . | i | . | . | .
O=C(COc1ccccc1)NNC(=S)NC(=O)c1ccc(Cl)cc1Cl | ? | i | 3.5µM* | -24% | ?
CCOc1ccc(N2C(=O)/C(=C\c3ccccc3OC)S(=O)(=O)C2c2cccc([N+](=O)[O-])c2)cc1 (configuration not stated) | -52% | i | 11µM* | -6% | i
Cc1ccc(-n2c(C)nc3c(cnn3-c3ccc(C)c(C)c3)c2=O)cc1C | 6% | i | ? | 11% | i
O=C1NCCc2onc(-c3ccc(Br)cc3)c21 | -18% | i | 35µM* | . | i
